From PubChem BioAssay AID743147 (Broad Institute, 2013)
Calls of active or inactive are those of the source.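 How the source made its calls: active means ATP luminescence loss from cell killing, with fitted half-maximal dose at or below the top valid tested dose; inconclusive means flat curve with partial loss of 30 to 70%, or poor fit; inactive means the rest.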

Assay: HEK293T cell cytotoxicity, dose response, cytotoxicity control, CellTiter-Glo luminescence, dry powder, set 5 (AID 743147)
Details: HEK293T viability, CellTiter-Glo ATP luminescence, 72 h; series mostly up to 26 µM

| SMILES | outcome |
| --- | --- |
| C[C@@H]1CC(=O)NN=C1c1ccc(C2CCCCC2)cc1 | inactive |
| CC(=O)Nc1ccc(C2=NNC(=O)C[C@H]2C)cc1[N+](=O)[O-] | inactive |
| O=C1CN2Cc3c(ccc(Cl)c3Cl)N=C2N1 | inactive |
| C[C@@H]1CC(=O)NN=C1c1ccc(N2CCOCC2)c(F)c1 | inactive |
| C[C@@H]1CC(=O)NN=C1c1ccc(-c2cncnc2)cc1 | inactive |
| C[C@@H]1CC(=O)NN=C1c1ccc(N2CCOCC2)cc1 | inactive |
| C[C@@H]1CC(=O)NN=C1c1ccc(Cl)cc1 | inactive |
| C[C@@H]1CC(=O)NN=C1c1ccc(F)c(F)c1 | inactive |
| COc1cc2c(cc1OC)-c1cc(=Nc3c(C)cc(C)cc3C)n(C)c(=O)n1CC2 | inactive |
| CCN(CC)c1ccc(C2=NNC(=O)CC2C)cc1[N+](=O)[O-] (stereo not drawn) | inactive |
| Cn1c(NC(=O)c2ccccc2)nc2ccccc21 | inactive |
| C[C@H]1CC(=O)NN=C1c1ccc(N2CCOCC2)c(F)c1 | inactive |
| CCN1N=C(c2ccc(N(CC)CC)cc2)[C@H](C)CC1=O | inactive |
